Source: PubChem BioAssay (several laboratories)
Compounds with a hit are over-represented: about 2.3% of the library has one in this group of screens.
MCL1 BIM primary = inhibitors of human MCL1 binding to BIM-BH3 peptide | AID 2057 | inhibition, % at 10.9 µM | hit rate 0.68% among 320,000 | GST-MCL1 / FITC-Bim-BH3 fluorescence polarization;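 active = inhibition above the mean inhibition of all tested compounds plus 3 SD, set per campaign, cut at about 40% in these data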;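 also: 0% = DMSO wells and 100% = unlabeled Bim-BH3 peptide control; higher means more loss of mP so more displacement of Bim peptide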
GLD-1 RNA inh = GLD-1-TGE RNA interaction inhibition (C. elegans) | purified GLD-1 + fluorescein TGE RNA, fluorescence polarization | inhibition, % at 5.96 µM | Q17339 | hit rate 0.44% among 320,000;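 active = percent inhibition above a per-plate cutoff, the plate mean of test compounds plus 3 SD, cut at about 30% in these data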;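 also: 0% = DMSO wells with GLD-1 and probe and 100% = wells lacking GLD-1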
Bcl-xL primary = Bcl-xL (human) inhibition; hit rate 0.7% among 320,000; inhibition, % at 10.9 µM; Q07817; GST-Bcl-xL / FITC-Bim BH3 peptide fluorescence polarization;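 active = inhibition above the mean of all tested compounds plus 3 SD, cutoff set per campaign, cut at about 30% in these data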;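 also: 0% = DMSO wells and 100% = unlabeled Bim-BH3 peptide competitor; inhibitors lower millipolarization by displacing the labeled peptide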
Target sequence (Q07817 whole entry, looked up): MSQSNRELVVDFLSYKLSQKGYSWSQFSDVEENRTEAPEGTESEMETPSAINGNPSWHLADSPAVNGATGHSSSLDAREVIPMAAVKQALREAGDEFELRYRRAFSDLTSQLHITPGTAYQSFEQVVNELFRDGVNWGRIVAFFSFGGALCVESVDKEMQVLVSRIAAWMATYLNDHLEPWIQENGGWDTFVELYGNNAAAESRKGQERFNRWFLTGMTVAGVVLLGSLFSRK
Mcl1 Bid PPI = disrupts binding of human Mcl-1 to Bid peptide | Q07820 | TR-FRET Mcl-1/Bid-Dy647 peptide binding, 1536-well | inhibition, % at 21.7 µM | hit rate 0.97% among 220,000 | AID 1021;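 active = compounds that cut the binding signal by more than half at the single screening dose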;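 also: His-tagged Mcl-1 with europium anti-His antibody binding Bid BH3 peptide; 0% = Mcl-1 plus peptide wells and 100% = peptide-only wells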
Mcl1-Noxa inh = disrupts binding of human Mcl-1 to Noxa peptide. Q07820. TR-FRET Mcl-1/Noxa peptide binding, 2 h. inhibition, % at 21.7 µM. hit rate 1.5% among 220,000;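 active = compounds that cut the protein-peptide binding signal by more than 50% relative to plate controls in a single-dose test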;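 also: His-tagged Mcl-1 with rhodamine Noxa BH3 peptide and terbium anti-His antibody; 0% = Mcl-1 plus Noxa peptide wells and 100% = peptide-only wells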
Bim-Mcl-1 = inhibitors of Bim-Mcl-1 interaction, human | Q07820 | inhibition, % at 10 µM | AID 1009 | hit rate 0.1% among 190,000 | Bead-based flow cytometry, Bim peptide-Mcl-1 binding; in the data active = inhibition above about 40%;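 also: 0% = no compound tracer wells and 100% = peptide blocker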
An asterisk follows results filed as active; x = no result given.

SMILES	MCL1 BIM primary	GLD-1 RNA inh	Bcl-xL primary	Mcl1 Bid PPI	Mcl1-Noxa inh	Bim-Mcl-1
COc1ccc(NC(=O)CSc2sc3c(O)cc(=O)[nH]c3c2C#N)c(OC)c1	20	2	14	x	x	x
CC(=O)N1c2ccc(Cl)cc2C2OCCC2C1c1ccco1 (stereo not drawn)	-4	-1	1	-46	6	x
CC1(c2cccc3ccccc23)NC(=O)N(CC(=O)NC2CCS(=O)(=O)C2)C1=O (stereo not drawn)	-8	-12	0	98*	16	-4
Cc1ccc(C)c(S(=O)(=O)ON2C(=O)c3ccccc3C2=O)c1	-8	0	-1	-48	60*	-15
N=C1/C(=C\c2ccc(-c3ccc(C(=O)O)cc3)o2)C(=O)N=C2SC=C(c3ccccc3)N12	x	x	x	96*	117*	x
C#CCOCCOCCOCCNc1nc(N2CCN(C(=O)[C@H](Cc3ccc(O)cc3)n3cc([C@@H](N)C(C)CC)nn3)CC2)nc(N2CCN(C(=O)[C@H](Cc3cc4ccccc4[nH]3)n3cc([C@@H](N)C(C)CC)nn3)CC2)n1 (stereo partly drawn)	0	-5	-7	69*	44	-2
COc1ccccc1CN1CC(C(=O)NCc2c(F)ccc(C)c2F)CCC1=O (stereo not drawn)	4	-2	2	x	x	x
COc1ccc(C2(NC(C)=O)CCN(C(=O)c3ccco3)CC2)cc1	6	6	7	-8	2	40*
COc1ccc(C(=O)NCc2ccc3c(c2)cc(C)n3C)cc1	4	0	4	-29	9	0
Cc1ccc(S(=O)(=O)/N=C(/Nc2cccc(O)c2)c2ccccc2)cc1	22	4	7	x	x	x
CC(C)N=c1scc(-c2ccco2)n1/N=C/c1ccc(O)c(O)c1	27	2	4	-8	35	0
COc1ccc(CNC(=O)C2CCCN(C(=O)Nc3ccc(OC)cc3)C2)cc1 (stereo not drawn)	1	7	8	x	x	x
COc1cccc(C(C(=O)NCC2CCCO2)N(C(=O)Cn2nnc3ccccc32)c2ccc(NC(C)=O)cc2)c1OC (stereo not drawn)	-8	-8	-3	x	x	x
Cc1c(C(=O)N2CCCCCC2)c(S(=O)(=O)NCc2ccccc2Cl)c(C)n1C	0	-10	12	x	x	x
Clc1ccc2c(N/N=C/c3ccccc3Br)ccnc2c1	8	6	6	63*	58*	0
CCOc1ccc(/C=C2/SC(=O)NC2=S)cc1	50*	67*	48*	-15	29	-4
CNc1ccc([N+](=O)[O-])cc1-c1nc2ccccc2[nH]c1=O	0	3	1	48	65*	x
O=C(O)CCCNc1cc(N2CCC3(CC2)OCCO3)c2noc3c2c1C(=O)c1ccccc1-3	90*	21	71*	-16	89*	24
CC(=O)NC(=S)Nc1ccc(NC(=S)NC(=O)/C=C/c2ccco2)cc1	2	1	6	44	66*	x
CC(O)CN(CCC(N)=O)CCC(N)=O (stereo not drawn)	0	-1	1	52*	15	-1
CCn1cc(CN2CCCC(CO)(Cc3cccc(Cl)c3)C2)cn1 (stereo not drawn)	7	3	7	-47	3	-1
CCc1nc(C)ccc1OCC(=O)NCCCN(C)C	0	8	-3	55*	32	-3
COc1ccc(C(=O)NCC(=O)N2CCCCC2)cc1OC	2	0	4	-25	1	1
c1ccc(Cn2nnc3c(NCc4ccc5c(c4)OCO5)nc(C4CC4)nc32)cc1	6	7	4	52*	-26	3
CCN(C(=O)c1cccc(S(=O)(=O)N(C)C)c1)C12CC3CC(CC(C3)C1)C2	-6	5	3	x	x	x
SMILES	MCL1 BIM primary	GLD-1 RNA inh	Bcl-xL primary	Mcl1 Bid PPI	Mcl1-Noxa inh	Bim-Mcl-1
Cc1ccc(S(=O)(=O)c2c(N)n(CCN3CCOCC3)c3nc4ccccc4nc23)cc1C	8	0	6	5	-60	2
Cc1cc(-c2n[nH]c(=S)n2/N=C/c2cc([N+](=O)[O-])ccc2Cl)n[nH]1	x	x	x	-87	57*	0
COc1cc(-c2nc3cnccn3c2Nc2ccccc2)ccc1O	2	3	9	-20	55*	0
Cc1cc(C)n(-c2ccc(C(=O)N3CC(C)OC(C)C3)cc2)n1 (stereo not drawn)	4	5	0	0	9	0
COc1ccc(NC(=O)N2CCCC(C(=O)NCCc3ccccc3)C2)cc1 (stereo not drawn)	9	5	8	x	x	x
COc1ccc(C#Cc2c(-c3ccccc3)n(-c3ccccc3)c3ccc(CO)cc23)cc1	x	0	x	x	x	x
Cc1cc(C)n2nc(C)c(Br)c2n1	7	6	-1	-12	3	1
CCOC(=O)c1cc(-c2ccco2)nc2c1c(C)nn2-c1ccccc1	9	-1	10	14	56*	5
CCOC(=O)c1cc2occc2n1CC(=O)NC1CCCCC1C (stereo not drawn)	6	-9	4	99*	13	-1
